Source: PubChem BioAssay (several laboratories)
Only some compounds are listed: those with a hit (about 3% of all), similar ones and a draw of the others.
HIF-2a inh: HIF-2a reporter inhibitors, primary screen, luminescence, 786-0 RCC cells; 786-0 RCC cells HIF-2a reporter, luciferase luminescence, overnight; inhibition, % at 18.8 µM; 360,000 compounds, 0.72% hits; AID 624352, 2012;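 active = inhibition of the luminescence signal of 40% or more relative to plate controls, in a single-dose primary screen at 18.75 µM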
Peg3 promoter: Peg3 promoter-driven luciferase inhibitors, primary screen, cell-based, HeLa, luciferase luminescence; HeLa PEG-Prom luciferase reporter, overnight; inhibition, % at 20 µM; 360,000 compounds, 1.7% hits;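 active = inhibition of at least 50% at 20 µM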
LMP1 NFkB inh: EBV LMP1-driven NF-kappaB luciferase reporter inhibitors, primary screen, cell-based, luminescence, single point | 350,000 compounds, 0.69% hits | inhibition, % at 12.5 µM | LMP1-induced NF-kappaB luciferase reporter cells; in the data active = inhibition above about 41%
CF NFkB inh: inhibitors of PAF-induced NF-kB signaling, primary screen, cell-based, GFP fluorescence, uHTS; KKLEB NF-kB-GFP reporter, GFP fluorescence overnight; inhibition, % at 5 µM; 360,000 compounds, 0.86% hits;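 active = at least 50% inhibition at 5 µM, scaled per plate between neutral and stimulator controls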;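 note: PAF is a Pseudomonas aeruginosa culture filtrate used as stimulus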
TRPM1 prom inh: inhibitors of MITF-dependent TRPM1 promoter reporter, primary screen, cell-based, SK-MEL-5, single point, luciferase; 330,000 compounds, 0.83% hits; AID 488899, 2010; SK-MEL-5 TRPM1 promoter luciferase, 24 h; inhibition, % at 12.5 µM;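 active = mean inhibition across replicates of 60% or more, whatever share of single replicates reaches that level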
KKLEB tox: cytotoxicity in KKLEB CF airway cells, primary screen, cytotoxicity control for CF NF-kB inhibitor project, cell-based, uHTS, fluorescence assay plates; AID 602141, 2011; activity change (cytotoxicity), % at 5 µM; 360,000 compounds, 0.36% hits; KKLEB CF airway cells viability, ATPlite luminescence, overnight; stronger effect = lower value; cells stimulated with P. aeruginosa culture filtrate;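 active = corrected activity change at or below -50% at 5 µM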
Numbers stand for hits.

For Cc1ccc(Nc2nc(N)nc(N)c2N=O)cc1Cl the results were HIF-2a inh inactive.
Screening Nc1nsc2ccccc12 returned HIF-2a inh inactive, Peg3 promoter 51, LMP1 NFkB inh inactive, CF NFkB inh inactive, TRPM1 prom inh inactive and KKLEB tox inactive.
For O=C(Nc1ccccc1)Nc1nnc(CSCc2ccccc2Cl)s1 the results were HIF-2a inh inactive, Peg3 promoter inactive, LMP1 NFkB inh inactive, CF NFkB inh inactive, TRPM1 prom inh inactive and KKLEB tox inactive.
For O=C(O)c1cccc2c1C(=O)c1ccccc1C2=O the results were HIF-2a inh inactive, Peg3 promoter inactive, LMP1 NFkB inh inactive, CF NFkB inh inactive, TRPM1 prom inh inactive and KKLEB tox inactive.
For CCc1ccccc1N(C(=O)CNC(=O)c1ccco1)C(C(=O)NC1CCCC1)c1cccnc1 (configuration not stated) the results were HIF-2a inh inactive, Peg3 promoter inactive, LMP1 NFkB inh inactive, CF NFkB inh inactive, TRPM1 prom inh inactive and KKLEB tox inactive.
For COc1ccc(N2C(=O)C(Cl)=C(Oc3cccc(OC)c3)C2=O)cc1 the results were HIF-2a inh 93, Peg3 promoter 107, LMP1 NFkB inh inactive, CF NFkB inh inactive, TRPM1 prom inh inactive and KKLEB tox inactive.
O=C1NC[C@H](CCCCN2CCN(CCC3CCCCC3)C(=O)C2=O)N(CC2CCCCC2)C1=O was read as HIF-2a inh inactive.
Screening C1CCCCCC(NCCN2CCNCC2)CCCCC1 returned HIF-2a inh inactive, Peg3 promoter 100.9, LMP1 NFkB inh inactive, CF NFkB inh inactive, TRPM1 prom inh inactive and KKLEB tox inactive.
For COC(=O)c1ccc(C(=O)OC)c(NC(=O)N2c3ccccc3Sc3ccccc32)c1 the results were HIF-2a inh inactive, Peg3 promoter inactive, LMP1 NFkB inh inactive, CF NFkB inh 53.6, TRPM1 prom inh inactive and KKLEB tox -54.4.
Screening Cc1ccc2c(c1)[C@H]1[C@H](CO2)[C@H](c2ccccc2)[C@]2(C)C(=O)Nc3cc(F)ccc3C(=O)N12 returned HIF-2a inh inactive, Peg3 promoter 68, LMP1 NFkB inh inactive, CF NFkB inh inactive, TRPM1 prom inh inactive and KKLEB tox inactive.
OC[C@@H]1CN(Cc2ccccc2)C[C@H](n2cnc3c(NC4CCCC4)ncnc32)O1 was read as HIF-2a inh inactive, Peg3 promoter inactive, CF NFkB inh inactive and KKLEB tox inactive.
O=C(N/N=C/c1ccccc1Cl)c1ccncc1 was read as HIF-2a inh inactive, Peg3 promoter inactive, LMP1 NFkB inh inactive, CF NFkB inh inactive, TRPM1 prom inh inactive and KKLEB tox inactive.
C#CCOCCOCCOCCNc1nc(N2CCN(C(=O)CCCCCCCCCCNC(=O)[C@H](CCCCN)n3cc(C)nn3)CC2)nc(N2CCN(C(=O)CCCCCCCCCCNC(=O)[C@@H]([C@H](C)CC)n3cc(CCCCCN)nn3)CC2)n1 was read as HIF-2a inh inactive, Peg3 promoter 94, LMP1 NFkB inh inactive, CF NFkB inh inactive, TRPM1 prom inh 105 and KKLEB tox inactive.
`COc1cccc(C(=O)N/N=c2/oc3ccccc3cc2C(N)=O)c1` gave HIF-2a inh inactive, Peg3 promoter inactive, LMP1 NFkB inh inactive, CF NFkB inh inactive, TRPM1 prom inh inactive and KKLEB tox inactive.
Cc1csc(N2C(=O)C3C4CCC(O4)C3C2=O)n1 (configuration not stated) was read as HIF-2a inh inactive, Peg3 promoter inactive, LMP1 NFkB inh inactive, CF NFkB inh inactive, TRPM1 prom inh inactive and KKLEB tox inactive.
CCn1c2ccccc2c2cc(NC(=O)c3ccccc3-c3ccccc3C(=O)O)ccc21 was read as HIF-2a inh inactive, Peg3 promoter inactive, LMP1 NFkB inh 52, CF NFkB inh inactive, TRPM1 prom inh inactive and KKLEB tox inactive.
For CC(C)c1ccc(NC(=O)c2ccc(-c3ccnn3C)c3ccoc23)cc1 the results were HIF-2a inh inactive, Peg3 promoter inactive, CF NFkB inh inactive and KKLEB tox inactive.
Screening COc1cccc(S(=O)(=O)N(C)C[C@H]2OCc3cnnn3CCCC(=O)N([C@@H](C)CO)C[C@H]2C)c1 returned HIF-2a inh inactive, Peg3 promoter inactive, LMP1 NFkB inh inactive, CF NFkB inh inactive and KKLEB tox inactive.
Screening CN(C)CCNCCCNc1c2ccccc2nc2cccc([N+](=O)[O-])c12 returned HIF-2a inh inactive, Peg3 promoter 98, LMP1 NFkB inh inactive, CF NFkB inh inactive, TRPM1 prom inh 103 and KKLEB tox inactive.
For COc1ccc([C@@]2(C(C)C)ON(c3ccccc3C(F)(F)F)C2=O)cc1 the results were HIF-2a inh inactive, Peg3 promoter 62, LMP1 NFkB inh inactive, CF NFkB inh 53, TRPM1 prom inh inactive and KKLEB tox inactive.
For CCC(=O)OCC(=O)C1(OC(=O)CC)[C@H](C)C[C@H]2[C@H]3[C@H]([C@@H](O)C[C@@]21C)[C@@]1(C)C=CC(=O)C=C1C[C@H]3Cl (some centres not stated) the results were HIF-2a inh inactive, Peg3 promoter inactive, LMP1 NFkB inh inactive, CF NFkB inh 69, TRPM1 prom inh inactive and KKLEB tox inactive.
`COc1cc(-c2cc(NC(C)=O)c3ncc(-c4ccc(F)cc4)n3c2)cc(OC)c1OC` gave HIF-2a inh inactive, Peg3 promoter inactive, CF NFkB inh inactive and KKLEB tox inactive.
`Cc1cn([C@H]2C[C@H](O)[C@@H](/C=C/C(=O)NCCN3CCCCC3)O2)c(=O)[nH]c1=O` gave HIF-2a inh inactive, Peg3 promoter inactive, CF NFkB inh inactive and KKLEB tox inactive.
